Assay results published in PubChem BioAssay (EPA / NIEHS).
Inconclusive results are not listed. Calls of active or inactive are those of the source. Rule for the calls, unless noted: active = hit-call score of the fitted dose curve at least 0.9, where 1 is the maximum; inactive = score below 0.9.

Columns and labels:
[1] = target: Paired box protein Pax-6 (Homo sapiens) (UniProt P26367); experiment: ATG_Pax6_CIS: Attagene CIS-FACTORIAL HepG2 Assay for human Paired Box 6 (PAX6) (AID 2282956); conditions: HepG2 CIS-FACTORIAL PAX6 reporter transcription, RNA readout; actives raise or lower the signal
Sequence of Paired box protein Pax-6 (Homo sapiens) (P26367 whole entry, looked up): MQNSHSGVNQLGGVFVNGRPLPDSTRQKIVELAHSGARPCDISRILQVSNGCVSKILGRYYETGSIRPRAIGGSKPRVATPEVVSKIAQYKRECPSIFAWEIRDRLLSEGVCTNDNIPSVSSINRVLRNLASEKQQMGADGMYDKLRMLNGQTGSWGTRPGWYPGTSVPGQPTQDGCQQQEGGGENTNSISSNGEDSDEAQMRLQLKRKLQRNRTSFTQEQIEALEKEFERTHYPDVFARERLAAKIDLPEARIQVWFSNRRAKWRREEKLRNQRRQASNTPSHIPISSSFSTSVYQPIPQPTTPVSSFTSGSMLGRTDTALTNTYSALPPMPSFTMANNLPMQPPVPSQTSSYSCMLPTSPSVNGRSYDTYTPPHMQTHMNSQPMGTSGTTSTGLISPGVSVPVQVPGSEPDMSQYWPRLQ
In short: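 Fluorescent RT-PCR products separated by capillary electrophoresis report PAX6-linked promoter mRNA in HepG2 cells 24 h post-dose. Curves fitted bidirectionally, DMSO as negative control.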

[2] = ATG_PXRE_CIS: Attagene CIS-FACTORIAL HepG2 Assay for human Pregnane X Receptor Element (PXRE) (AID 2282957); conditions: HepG2 Attagene CIS-FACTORIAL PXRE reporter, mRNA; actives raise or lower the signal
In short: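 Bidirectional activity, baselined to DMSO, derived from reporter mRNA fluorescence (RT-PCR plus capillary electrophoresis) in HepG2 cells bearing cis-promoter reporter units, 24 h exposure.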

[3] = ATG_RORE_CIS: Attagene CIS-FACTORIAL HepG2 Assay for human RAR-related Orphan Receptor Element (RORE) (AID 2282959); conditions: HepG2 Attagene cis-factorial RORE reporter, mRNA; actives raise or lower the signal
In short: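 Readout: fluorescent reporter mRNA by RT-PCR plus capillary electrophoresis, 24 h after dosing transfected HepG2 cells. Endogenous transcription factor activity on a cis promoter element is measured. Gain or loss of signal fitted against DMSO.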

[4] = ATG_Sox_CIS: Attagene CIS-FACTORIAL HepG2 Assay for human SRY-box transcription factor (SOX) (AID 2282960); conditions: HepG2 Attagene cis-factorial SOX reporter, mRNA; actives raise or lower the signal
In short: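 Read-out: fluorescent RT-PCR products of SOX1-linked reporter transcripts resolved by capillary electrophoresis, fitted bidirectionally against DMSO. Transiently transfected HepG2 cells, 24 h after chemical exposure, endogenous transcription factor activity.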

[5] = target: Transcription factor Sp1 (Homo sapiens) (UniProt P08047); experiment: ATG_Sp1_CIS: Attagene CIS-FACTORIAL HepG2 Assay for human Specificity Protein 1 (Sp1) (AID 2282961); conditions: HepG2 Sp1 cis-reporter transcription, actives raise or lower the signal
Sequence of Transcription factor Sp1 (Homo sapiens) (P08047 whole entry, looked up): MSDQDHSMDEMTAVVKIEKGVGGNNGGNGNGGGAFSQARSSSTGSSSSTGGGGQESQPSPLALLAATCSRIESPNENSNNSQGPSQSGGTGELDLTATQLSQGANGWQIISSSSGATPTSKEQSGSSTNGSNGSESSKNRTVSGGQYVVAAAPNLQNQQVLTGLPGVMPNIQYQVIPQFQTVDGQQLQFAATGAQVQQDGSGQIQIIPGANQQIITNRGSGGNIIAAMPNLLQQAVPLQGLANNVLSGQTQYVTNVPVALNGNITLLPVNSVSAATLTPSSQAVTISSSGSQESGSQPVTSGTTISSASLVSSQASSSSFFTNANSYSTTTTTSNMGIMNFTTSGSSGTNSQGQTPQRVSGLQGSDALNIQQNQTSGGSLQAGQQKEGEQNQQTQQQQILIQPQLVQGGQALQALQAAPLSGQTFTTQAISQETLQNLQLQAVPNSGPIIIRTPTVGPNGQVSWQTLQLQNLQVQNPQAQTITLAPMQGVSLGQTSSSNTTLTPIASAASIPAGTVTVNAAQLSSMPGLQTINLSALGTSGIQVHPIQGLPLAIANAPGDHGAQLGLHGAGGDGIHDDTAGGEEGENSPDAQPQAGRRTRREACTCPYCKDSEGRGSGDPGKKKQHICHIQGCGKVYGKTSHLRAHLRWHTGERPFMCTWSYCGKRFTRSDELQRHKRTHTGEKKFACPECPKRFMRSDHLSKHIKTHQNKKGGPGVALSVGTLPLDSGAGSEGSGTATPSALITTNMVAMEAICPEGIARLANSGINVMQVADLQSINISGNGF
In short: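 Read-out: fluorescence of 6-FAM-labeled, HpaI-digested RT-PCR products separated by capillary electrophoresis. HepG2 cells carried transfected cis-element reporter units and were exposed to chemicals for 24 h; gain or loss of signal fitted relative to DMSO.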

[6] = ATG_SREBP_CIS: Attagene CIS-FACTORIAL HepG2 Assay for human Sterol Regulatory Element Binding (SREBP) (AID 2282962); conditions: HepG2 Attagene cis-factorial SREBP reporter, mRNA; actives raise or lower the signal
In short: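 Endogenous factor activity is measured in HepG2 through multiplexed reporter units under cis-element control. Following a 24 h incubation, reporter transcripts are reverse-transcribed, PCR-amplified and sized by capillary electrophoresis; activity is fitted in both directions relative to DMSO.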

[7] = target: Signal transducer and activator of transcription 3 (Homo sapiens) (UniProt P40763); experiment: ATG_STAT3_CIS: Attagene CIS-FACTORIAL HepG2 Assay for human Signal Transducer and Activator of Transcription 3 (STAT3) (AID 2282963); conditions: HepG2, Attagene cis-factorial STAT3 reporter transcription; actives raise or lower the signal
Sequence of Signal transducer and activator of transcription 3 (Homo sapiens) (P40763 whole entry, looked up, the tested form may be a part): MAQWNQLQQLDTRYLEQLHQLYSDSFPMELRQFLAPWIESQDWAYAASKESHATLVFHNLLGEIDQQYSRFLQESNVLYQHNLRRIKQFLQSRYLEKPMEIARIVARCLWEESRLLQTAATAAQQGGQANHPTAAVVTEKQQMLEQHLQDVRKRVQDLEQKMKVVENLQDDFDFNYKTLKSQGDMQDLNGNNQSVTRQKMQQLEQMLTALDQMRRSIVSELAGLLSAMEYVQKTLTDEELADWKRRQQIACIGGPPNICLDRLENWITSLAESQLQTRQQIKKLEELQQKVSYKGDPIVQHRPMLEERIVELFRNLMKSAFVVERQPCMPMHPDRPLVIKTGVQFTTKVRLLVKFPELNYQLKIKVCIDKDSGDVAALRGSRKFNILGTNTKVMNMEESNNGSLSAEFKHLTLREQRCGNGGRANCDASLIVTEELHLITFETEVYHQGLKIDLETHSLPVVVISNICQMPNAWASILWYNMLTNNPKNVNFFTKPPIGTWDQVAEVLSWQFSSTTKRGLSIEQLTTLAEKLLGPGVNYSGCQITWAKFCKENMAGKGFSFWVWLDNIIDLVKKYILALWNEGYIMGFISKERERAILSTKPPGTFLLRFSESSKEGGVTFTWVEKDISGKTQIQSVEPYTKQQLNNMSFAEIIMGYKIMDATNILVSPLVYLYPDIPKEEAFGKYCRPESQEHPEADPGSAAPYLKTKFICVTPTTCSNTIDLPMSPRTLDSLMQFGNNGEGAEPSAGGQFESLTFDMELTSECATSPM
In short: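 Fluorescence intensity of 6-FAM-labelled reporter fragments, separated by capillary electrophoresis after RT-PCR, gave the signal. Cells were HepG2 transfected with cis-element reporter units and treated 24 h; fitting was bidirectional relative to DMSO.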

[8] = ATG_TA_CIS: Attagene CIS-FACTORIAL HepG2 Assay for human TA Basal Promoter (AID 2282964); conditions: HepG2 Attagene CIS-factorial TA basal promoter reporter; actives raise or lower the signal
In short: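 Read-out: fluorescent reporter-transcript fragments resolved by capillary electrophoresis after RT-PCR and HpaI digestion. Source: HepG2 cells carrying transiently transfected multi-reporter cis constructs, treated 24 h. Endpoint fitted bidirectionally relative to DMSO.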

[9] = ATG_TCF_b_cat_CIS: Attagene CIS-FACTORIAL HepG2 Assay for human T-Cell-Factor with beta-catenin (TCF/b-cat) (AID 2282965); conditions: HepG2 TCF/beta-catenin cis-reporter transcription, actives raise or lower the signal
In short: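 HepG2 cells transiently transfected with cis-promoter-driven multiplexed reporter units; reporter mRNA measured 24 h after dosing by RT-PCR, FAM labelling, HpaI digestion and capillary electrophoresis. Bidirectional fitting relative to DMSO baseline.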

[10] = ATG_TAL_CIS: Attagene CIS-FACTORIAL HepG2 Assay for human TAL Basal Promoter (AID 2282966); conditions: HepG2 Attagene cis-factorial TAL promoter reporter; actives raise or lower the signal;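 note: background control endpoint measuring basal TAL promoter reporter mRNA not a specific factor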
In short: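 Human hepatoma HepG2 cells, transfected with promoter-regulated reporter units, were treated 24 h. Reporter transcript levels, measured through RT-PCR and capillary electrophoresis, were fitted for gain or loss relative to DMSO.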

[11] = ATG_TGFb_CIS: Attagene CIS-FACTORIAL HepG2 Assay for human Transforming Growth Factor (TGF) (AID 2282967); conditions: HepG2 Attagene CIS TGFb reporter, mRNA transcription; actives raise or lower the signal
In short: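 Transient MRTU transfection of HepG2 (FuGene 6). Dose 24 h. TriZol RNA, oligo(dT) RT, PCR, 6-FAM primer extension, HpaI cut, CE. Bidirectional fit, DMSO = baseline.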

[12] = ATG_VDRE_CIS: Attagene CIS-FACTORIAL HepG2 Assay for human Vitamin D Receptor Element (VDRE) (AID 2282968); conditions: HepG2 VDRE cis-reporter transcription, actives raise or lower the signal
In short: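 Compounds were applied for 24 h to HepG2 cells transfected with promoter-regulated reporter units. Total RNA was reverse-transcribed, and reporter amplicons were fluorescently labelled and sized by capillary electrophoresis.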

[13] = target: Steroid hormone receptor ERR1 (Homo sapiens) (UniProt P11474); experiment: ATG_ERRa_TRANS: Attagene TRANS-FACTORIAL HepG2 Assay for human Estrogen-Related Receptor alpha (ERRa) (AID 2282971; active = hit-call score of the fitted dose curve at least 0.9, where 1 is the maximum); conditions: HepG2 Attagene TRANS reporter, ERRa transactivation
Sequence of Steroid hormone receptor ERR1 (Homo sapiens) (P11474 whole entry, looked up, the tested form may be a part): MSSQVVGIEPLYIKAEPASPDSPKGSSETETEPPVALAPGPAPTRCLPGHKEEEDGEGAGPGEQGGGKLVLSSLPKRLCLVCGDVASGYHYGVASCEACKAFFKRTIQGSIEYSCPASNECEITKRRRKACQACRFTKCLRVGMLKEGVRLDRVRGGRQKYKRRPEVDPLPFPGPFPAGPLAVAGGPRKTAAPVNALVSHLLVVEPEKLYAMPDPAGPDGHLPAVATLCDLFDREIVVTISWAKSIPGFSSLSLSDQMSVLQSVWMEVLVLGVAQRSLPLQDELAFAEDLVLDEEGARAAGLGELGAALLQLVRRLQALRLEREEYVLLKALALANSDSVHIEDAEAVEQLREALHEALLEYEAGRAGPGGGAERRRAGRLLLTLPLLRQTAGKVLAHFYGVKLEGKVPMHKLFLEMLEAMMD
In short: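 Signal gain relative to DMSO for an ERRa-Gal4 chimeric receptor, read as reporter mRNA by RT-PCR/capillary electrophoresis. Human HepG2 liver cells, transient multiplex reporter transfection, 24 h chemical exposure.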

[14] = target: X-box-binding protein 1 (Homo sapiens) (UniProt P17861); experiment: ATG_Xbp1_CIS: Attagene CIS-FACTORIAL HepG2 Assay for human X-box Binding Protein 1 (XBP1) (AID 2282972); conditions: HepG2 XBP1 cis-element reporter, Attagene multiplex; actives raise or lower the signal
Sequence of X-box-binding protein 1 (Homo sapiens) (P17861 whole entry, looked up): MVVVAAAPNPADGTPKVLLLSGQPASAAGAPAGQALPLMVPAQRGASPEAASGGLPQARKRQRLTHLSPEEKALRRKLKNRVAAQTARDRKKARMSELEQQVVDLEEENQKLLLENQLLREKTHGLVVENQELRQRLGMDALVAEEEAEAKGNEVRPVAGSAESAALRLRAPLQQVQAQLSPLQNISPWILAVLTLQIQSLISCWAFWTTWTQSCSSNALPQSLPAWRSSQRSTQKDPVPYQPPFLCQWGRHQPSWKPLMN
In short: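 Multiplexed cis-reporter readout in transfected HepG2 liver cells. Exposure lasted 24 hours. Activity in either direction was fitted against DMSO as negative control and baseline.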

[15] = ATG_M_19_TRANS: Attagene TRANS-FACTORIAL HepG2 Assay for M19 Transcription Factor (Internal Marker) (AID 2282974; active = hit-call score of the fitted dose curve at least 0.9, where 1 is the maximum); conditions: HepG2 Attagene TRANS-FACTORIAL M19 internal marker reporter
In short: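 24 h chemical exposure of transiently transfected HepG2 (MRTU library). RNA → oligo(dT) RT → PCR → 6-FAM labelling → HpaI cut → CE fluorescence. Positive-direction fit vs DMSO baseline; background internal-marker readout.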

[16] = ATG_GAL4_TRANS: Attagene TRANS-FACTORIAL HepG2 Assay for GAL4 (Internal Marker) (AID 2282976; active = hit-call score of the fitted dose curve at least 0.9, where 1 is the maximum); conditions: HepG2 Attagene TRANS GAL4 internal marker reporter
In short: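 Liver HepG2 line bearing multiplexed GAL4-UAS reporter constructs; 24 h chemical treatment. Transcripts were quantified as fluorescent fragments on capillary electrophoresis after RT-PCR and HpaI cut, with activity fitted upward from DMSO.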

[17] = ATG_PPRE_CIS: Attagene CIS-FACTORIAL HepG2 Assay for human Peroxisome Proliferator-activated Response Element (PPRE) (AID 2282958); conditions: HepG2 PPRE cis-element reporter, Attagene transcription factor profiling; actives raise or lower the signal
In short: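 Read-out: fluorescent reporter mRNA fragments resolved by capillary electrophoresis after RT-PCR. HepG2 cells carried transiently transfected PPRE-driven cis reporter constructs and were dosed for 24 h; gain or loss of signal fitted relative to DMSO.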

[18] = target: Nuclear receptor subfamily 1 group I member 3 (Homo sapiens) (UniProt Q14994); experiment: ATG_CAR_TRANS: Attagene TRANS-FACTORIAL HepG2 Assay for human Constitutive Androstane Receptor (CAR) (AID 2282969; active = hit-call score of the fitted dose curve at least 0.9, where 1 is the maximum;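 note: activators raise reporter mRNA above DMSO so AC50 marks induction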); conditions: HepG2 Attagene TRANS-FACTORIAL CAR reporter
Sequence of Nuclear receptor subfamily 1 group I member 3 (Homo sapiens) (Q14994 whole entry, looked up, the tested form may be a part): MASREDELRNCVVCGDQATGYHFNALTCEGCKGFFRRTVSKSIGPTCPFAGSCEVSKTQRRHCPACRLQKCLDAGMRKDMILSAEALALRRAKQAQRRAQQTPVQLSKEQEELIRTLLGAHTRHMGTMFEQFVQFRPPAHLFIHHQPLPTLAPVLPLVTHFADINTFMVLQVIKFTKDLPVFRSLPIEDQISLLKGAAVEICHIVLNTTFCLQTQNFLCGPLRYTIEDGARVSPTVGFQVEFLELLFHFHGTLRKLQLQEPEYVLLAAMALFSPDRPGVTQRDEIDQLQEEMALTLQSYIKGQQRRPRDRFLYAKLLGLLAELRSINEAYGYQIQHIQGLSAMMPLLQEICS
In short: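 Transiently transfected HepG2, multiplex TRANS reporters (CAR-Gal4 chimera driving GAL4-UAS reporter). 24 h dosing. Readout: reporter transcript by RT-PCR + capillary electrophoresis, fluorescence intensity; positive direction vs DMSO.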

[19] = target: Estrogen-related receptor gamma (Homo sapiens) (UniProt P62508); experiment: ATG_ERRg_TRANS: Attagene TRANS-FACTORIAL HepG2 Assay for human Estrogen-Related Receptor gamma (ERRg) (AID 2282977; active = hit-call score of the fitted dose curve at least 0.9, where 1 is the maximum;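 note: hits increase reporter signal over DMSO so potencies reflect activators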); conditions: HepG2 Attagene TRANS reporter, ERRg transactivation
Sequence of Estrogen-related receptor gamma (Homo sapiens) (P62508 whole entry, looked up, the tested form may be a part): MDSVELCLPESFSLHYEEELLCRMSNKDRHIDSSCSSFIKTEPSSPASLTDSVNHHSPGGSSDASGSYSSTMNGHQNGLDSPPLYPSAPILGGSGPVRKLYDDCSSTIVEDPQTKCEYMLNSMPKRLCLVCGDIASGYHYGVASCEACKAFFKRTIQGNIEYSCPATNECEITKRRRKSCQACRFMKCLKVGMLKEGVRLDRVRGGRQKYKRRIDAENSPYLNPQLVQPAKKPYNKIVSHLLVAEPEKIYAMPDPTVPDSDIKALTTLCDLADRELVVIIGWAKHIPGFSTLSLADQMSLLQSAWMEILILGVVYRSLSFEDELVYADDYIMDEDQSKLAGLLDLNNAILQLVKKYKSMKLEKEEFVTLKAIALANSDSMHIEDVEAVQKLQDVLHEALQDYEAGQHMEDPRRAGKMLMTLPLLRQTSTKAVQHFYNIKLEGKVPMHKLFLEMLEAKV
In short: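 Exogenous NR-Gal4 chimera activity measured as reporter transcript induction after 24 h in transiently transfected HepG2 cells. RNA reverse-transcribed, PCR-amplified, 6-FAM-labelled and resolved by capillary electrophoresis; increase over DMSO baseline.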

Measured: AC50

COCCOCCOCCO
active: [2] 33.4 µM
not listed: [17] | [18] | [19]
inactive: all other assays above

C1CCOC1
active: [2] 37.3 µM
not listed: [3] | [6] | [9] | [14]
inactive: all other assays above

CC1(C)C2=CCCC(C)(C)[C@]23CC[C@H]1C3
inactive: [1] | [17] | [4] | [5] | [7] | [8] | [9] | [10] | [14]
active: [2] 1.49 µM | [11] 100 µM | [12] 2 µM

CCCC(=O)OCCc1ccccc1
inactive: [1] | [2] | [17] | [6] | [7] | [10] | [11] | [12] | [14]

COc1ccc(COC(C)=O)cc1
not listed: [16] | [17]
inactive: all other assays above

COC(C)(C)CCCC(C)CC=O (configuration not stated)
not listed: [11] | [16] | [17] | [18]
inactive: all other assays above

Cc1ccc(N)c(S(=O)(=O)O)c1
not listed: [3] | [5] | [10] | [13] | [15] | [16] | [18] | [19]
inactive: all other assays above

CCCCCCCCCC(C)C=O (configuration not stated)
active: [2] 51.1 µM
not listed: [13] | [14] | [16] | [17] | [18] | [19]
inactive: all other assays above

CCCCC(CC)C(=O)OC(C)C (configuration not stated)
not listed: [11] | [13] | [17] | [18] | [19]
inactive: all other assays above
